Laboratory results reported in PubChem BioAssay (NCATS).
Results filed as inconclusive are left out. A call without a number means that no potency is given here. Active and inactive are the calls of the source. Calls come from the whole dose curve; as a rule, active = well fitted cell-killing curve with a large enough effect; inconclusive = small, poorly fitted or top-dose-only effect, or effect the other way; inactive = no such curve, though single readings can be large or run the other way.

Experiment: Quantitative High-Throughput drug screen in 47 multiple myeloma cell lines against the NCATS MIPE library collection: L363_DSMZ cell viability assay (AID 1918984)
Conditions: L363 myeloma viability, CellTiter-Glo ATP luminescence, 48 h; series mostly up to 45.8 µM
Outline: (§1)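 Readout: median RLU from CellTiter-Glo after 5 min at room temperature. Preceding step was 48 h drug treatment of 500 cells/well at 37 °C, 5% CO2, with DMSO-only and media-only control wells.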
Note: nearly all actives have a fitted effect of over 40% in size.

| SMILES | Potency |
| --- | --- |
| CC=CC1=C(C(=O)O)N2C(=O)[C@H](NC(=O)[C@H](N)c3ccc(O)cc3)[C@@H]2SC1 | inactive |
| Cc1cnc(-c2cnc(NCCNc3ccc(C#N)cn3)nc2-c2ccc(Cl)cc2Cl)[nH]1 | inactive |
| CC(C)(O)CCc1ccc(OCc2cc(-c3cccc(OC(F)F)c3)c3ncccc3c2)cc1 | inactive |

Experiment: Quantitative High-Throughput drug screen in 47 multiple myeloma cell lines against the NCATS MIPE library collection: KMS34_JCRB cell viability assay (AID 1918985); note: potency is the fitted concentration of half-maximal effect
Conditions: KMS34 myeloma viability, CellTiter-Glo ATP luminescence, 48 h; series mostly up to 45.8 µM
Outline: as §1

| SMILES | Potency |
| --- | --- |
| CC(O)C1C(=O)N2C(C(=O)O)=C(SC3CNC(C(=O)N(C)C)C3)C(C)C12 (stereo not drawn) | inactive |
| COC(=O)C[C@](O)(CCCC(C)(C)O)C(=O)O[C@@H]1C(OC)=C[C@]23CCCN2CCc2cc4c(cc2[C@H]13)OCO4 | 16.6 µM (active) |
| CC1(C)O[C@@H]2C[C@@H]3[C@H]4C[C@@H](F)C5=CC(=O)C=C[C@]5(C)[C@@]4(F)[C@@H](O)C[C@]3(C)[C@]2(C(=O)CO)O1 | inactive |
| COc1ccc(CC2SC(=O)NC2=O)cc1C(=O)NCc1ccc(C(F)(F)F)cc1 (stereo not drawn) | inactive |
| NC(=O)c1c(OCc2c(F)cc(Br)cc2F)nsc1NC(=O)NCCCCN1CCCC1 | 20.9 µM (active) |
| CCN(CC)CCCCNc1ncc2cc(-c3cc(OC)cc(OC)c3)c(NC(=O)NC(C)(C)C)nc2n1 | 33.2 µM (active) |
| CC(=O)OCCN1C(=O)c2c(C)nc3ccc(S(=O)(=O)N4CCOCC4)cc3c2C1=O | inactive |
| Clc1cccc(-n2nnnc2NCc2ccccc2Oc2ccccn2)c1Cl | inactive |
| Cc1cn2cc(C(=O)N(C)CCO)cc(N[C@@H]3CCOc4cccc(C)c43)c2n1 | inactive |
| COc1c(N2C[C@@H]3CCCN[C@H]3C2)c(F)cc2c(=O)c(C(=O)O)cn(C3CC3)c12 | 9.35 µM (active) |
